In PubChem BioAssay (NCI):
About 79,000 compounds went through this panel and 15% of them were active in at least one assay; those are over-represented in the sample as a whole. A number with no mark means an inactive call. The source made the active and inactive calls. No stated cut-off is given here; in the data, active means growth inhibition above about 70%; inactive means the rest.

Tests used:
[1] = NCI Yeast Anticancer Drug Screen. Data for the rad50 strain (AID 155);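 further: 0% = growth of vehicle-only cultures of the same strain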; conditions: S. cerevisiae rad50 strain growth inhibition; at 50.0 µM; stronger effect = higher value
Procedure, shortened: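 A DNA repair-deficient yeast mutant serves as the test organism; compound-induced growth inhibition is calculated against vehicle-treated cells.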

[2] = NCI Yeast Anticancer Drug Screen. Data for the mec2-1 strain (AID 157); conditions: S. cerevisiae mec2-1 strain, at 50.0 µM, stronger effect = higher value
Procedure, shortened: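 mec2-1 yeast strain, carrying an alteration in DNA damage repair or cell cycle control, was exposed to compounds; growth inhibition was measured relative to vehicle-treated controls.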

[3] = NCI Yeast Anticancer Drug Screen. Data for the sgs1 mgt1 strain (AID 161);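 further: 0% = growth of cultures given vehicle only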; conditions: S. cerevisiae sgs1 mgt1 strain, at 50.0 µM, stronger effect = higher value
Procedure, shortened: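 Compounds are added to genetically altered yeast, and growth is compared with cultures given vehicle alone to give percent inhibition.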

[4] = NCI Yeast Anticancer Drug Screen. Data for the cln2 rad14 strain (AID 165);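 further: 0% = growth equal to vehicle treated cultures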; conditions: S. cerevisiae cln2 rad14 strain, at 50.0 µM, stronger effect = higher value
Procedure, shortened: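 Yeast carrying cln2 and rad14 alterations (cell cycle control and DNA damage repair) were exposed to compounds. Growth inhibition was measured against vehicle-treated controls.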

[5] = NCI Yeast Anticancer Drug Screen. Data for the bub3 strain (AID 167); conditions: S. cerevisiae bub3 mutant strain, at 50.0 µM, stronger effect = higher value
Procedure, shortened: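 Inhibition values come from growth of compound-treated mutant yeast normalised to vehicle-treated controls.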

[6] = NCI Yeast Anticancer Drug Screen. Data for the mlh1 rad18 strain (AID 175); conditions: S. cerevisiae mlh1 rad18 strain growth inhibition; at 50.0 µM; stronger effect = higher value
Procedure, shortened: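 Growth inhibition of the yeast strain was measured after compound exposure and expressed relative to vehicle-treated controls. The strain carries defined defects in DNA damage repair.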

| Structure (SMILES) | growth inhibition [1] | growth inhibition [2] | growth inhibition [3] | growth inhibition [4] | growth inhibition [5] | growth inhibition [6] |
| --- | --- | --- | --- | --- | --- | --- |
| Cc1c2cnccc2c(C)c2c1c1ccccc1n2CCCCCC#N | 98.8% (active) | 99.1% (active) | 99.2% (active) | 98.1% (active) | 98.5% (active) | 98.8% (active) |
| Cc1nc(C)c(N2CCN(C(=O)O)CC2)c(=O)[nH]1 | -23.6% | -10.9% | -16% | 9.85% | 5.15% | -58.4% |
| CSC1=NNC(c2ccccc2)=C(c2ccccc2)S1 | -1.55% | 4.2% | 52% | -31.8% | 59.7% | 0.45% |
| COc1ccccc1/C=N/NS(=O)(=O)c1ccc(NC(C)=O)cc1 | 0.85% | -7.05% | 14.1% | -14.7% | -41.3% | -4.2% |
| Cc1nc(N)nc(-c2ccccc2)c1N=Nc1ccccc1Br | 5.55% | 0.15% | 4.4% | -6.95% | -0.85% | 11.8% |
| CC1CC2C3(C1)CC(C(=O)OC3=O)C2(C)C (stereo unspecified) | -3.4% | -11.4% | -7.35% | -37.4% | -2.1% | 23.4% |
| CC(C)NCc1ccccc1Sc1ccccc1CNC(C)C | 22.1% | 5.45% | 12.1% | 12.8% | 11.4% | 16.2% |
| O=S(=O)(O)c1ccccc1 | -16.6% | -8.5% | -6.05% | -2.25% | 0.15% | 1.25% |
| CN(C)c1ccc(C2(c3ccc(N(C)C)cc3)NNC(=O)c3ccccc32)cc1 | 17.2% | 7.95% | 9.35% | 12.7% | 21.1% | -0.3% |
| O=CCC(=O)c1ccc(Br)cc1 | 8.95% | 3.15% | 2.3% | 2.45% | -11.7% | 6.85% |
| Cc1nc(-c2cccnc2)sc1C(=O)/C=C/c1ccc(Cl)cc1Cl | 12.8% | -2.05% | 3.85% | 8.55% | 3.7% | 8.95% |
| COC(=O)CNc1cccc([N+](=O)[O-])c1 | -3.45% | 5.15% | -3.65% | -14.7% | -11.3% | -19.2% |
| CCCCc1c2c(nc3c1CCc1cc4cc5c(nc4nc1-3)-c1nc3c(c(CCCC)c1CC5)CCCC3)CCCC2 | 7.5% | 24.9% | 16.1% | -45.7% | 9.95% | 29.4% |
| CC(C)=CCNc1ncnc2c1ncn2CCC#N | -24.1% | -6.55% | -16.9% | 5.1% | -35.8% | -21.4% |
| CCN(CC)C(=O)CCC1CCCCC1 | -35% | -18.9% | -11.9% | -39.3% | -14.1% | -23.5% |
| CC(=O)OCCn1c(Cc2ccc(Cl)cc2)nn(C(C)=O)c1=O | 14.4% | 5.95% | 20.1% | 6.7% | -15.2% | 15.3% |
| O=S(=O)(C(=C(c1ccccc1)c1ccccc1)c1ccccc1)c1ccccc1 | 42.1% | 99.5% (active) | 19.9% | 17.8% | 6.35% | 68% |
| S=C1CC(c2ccc(Cl)cc2)Sc2ccccc2N1 (stereo unspecified) | -24.9% | -5.6% | -9.4% | -0.95% | -6.85% | -31.4% |
| COC1C=CC2OC(c3ccccc3)OCC2O1 (stereo unspecified) | -16.2% | 9.1% | -9.6% | -35% | 10% | -1.65% |
| C[Si](C)(C)C#CCOC=C1CC1 | 26% | -39.5% | -27.2% | 9.15% | -11.7% | -34.5% |
| CCc1ccc(NC(=O)c2cc(OC)c(OC)c(OC)c2)cc1 | 1.1% | 29.4% | 2.6% | -12.3% | 17.5% | 29.2% |
